Experiment [1] can be described thus: Cellular Toxicity (caspase-3) Jurkat (AID 655; active means well fitted curve in the direction sought with a large enough effect; an effect the other way counts as inactive or inconclusive;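 further: cells exposed to compound for 16 h at 37 °C before reading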). Particulars: Jurkat caspase-3 activation, luminescence; caspase-3 activation: at 92.2 µM (top of the series), DMSO = 0%, tamoxifen = 100%. In outline:
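Luminescent caspase-3/7 readout (aminoluciferin substrate cleavage) in human T-cell leukemia Jurkat cells after 16 hr compound exposure. Concentration-response normalized to DMSO and 100 uM tamoxifen; AC50 by standard Hill equation.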

A short description of experiment [2]: Cell Viability - LYMP2-026 (AID 989; active means well fitted curve in the direction sought with a large enough effect; an effect the other way counts as inactive or inconclusive; further: nearly all actives have a fitted effect of over 50% in size; further: potency means the concentration at half of the fitted maximal effect). In outline:
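Human lymphoblastoid LYMP2-026 cells, 2500/well, exposed to compound 24 h at 37 C in complete medium. Viability as intracellular ATP by CellTiter-Glo luminescence; AC50 from Hill fits of qHTS concentration-response.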

In experiment [3] the target is Estrogen receptor (Homo sapiens) (UniProt P03372). The experiment in a line: qHTS assay for small molecule agonists of estrogen receptor alpha signaling (AID 588514).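 Further: 0% = vehicle only and 100% = reference agonist; nearly all actives have a fitted effect of over 70% in size.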 In outline:
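ER-alpha-UAS-bla GripTite HEK293 cells, 5000/well in 2% charcoal/dextran-stripped FBS medium, treated with compound titrations 18 h at 37 C. CCF4 beta-lactamase read by fluorescence after 2 h RT; normalised to 20 nM 17-beta-estradiol (100%) and DMSO (0%), Hill fit for EC50 and efficacy.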

Experiment [4] addresses Bile acid receptor (Homo sapiens) (UniProt Q96RI1). The experiment in a line: qHTS assay for small molecule agonists of farnesoid X receptor signaling (AID 588527).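 Further: 0% = vehicle basal and 100% = reference agonist.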 Particulars: HEK293T FXR-UAS-bla, beta-lactamase ratio, 16 h; activation: stronger effect = higher value. In outline: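 FXR-UAS-bla HEK293T, 10% dialyzed FBS; cpds up to 92 uM titration, 16 h 37 C; CCF4 dye 2 h RT; fluorescence. Normalized to chenodeoxycholic acid 100 uM (100%) and DMSO (0%); Hill fit gives EC50, efficacy.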
In general terms: Quantitative high-throughput screening tests each substance at several concentrations.

The target in experiment [5] is Glucocorticoid receptor (Homo sapiens) (UniProt P04150). The experiment in a line: qHTS assay for small molecule agonists of glucocorticoid receptor signaling (AID 588532; active means well fitted curve in the direction sought with a large enough effect in the signal ratio, with a control signal flat; the % refers to the signal ratio;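 further: 100% = dexamethasone at 0.1 µM and 0% = DMSO only wells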). Particulars: HeLa MMTV-bla, beta-lactamase ratio, agonist, 18 h; activation: stronger effect = higher value, percent of dexamethasone control, DMSO zero. In outline:
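Using MMTV-bla HeLa cells in medium with 1% stripped FBS and 25 mM HEPES, compounds were titrated and incubated overnight-length (18 h). Beta-lactamase cleavage of CCF4 was quantified by dual-emission fluorescence.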

Experiment [6] shares this target. Description: qHTS assay for small molecule antagonists of glucocorticoid receptor signaling (AID 588533; active means well fitted inhibition curve with a large enough effect in the signal ratio, with a control signal flat, not every such curve was filed as active; the % refers to the signal ratio;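 further: cells stimulated with 2 nM dexamethasone as agonist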; further: potency means the concentration at half of the fitted maximal effect). The gist of the method:
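Antagonist-mode qHTS: compound titrations added to GRE-bla HeLa cells, then dexamethasone 2 nM final; 18 h, 37 C. CCF4 FRET fluorescence normalized to dexamethasone and DMSO; IC50 from Hill fit.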

Experiment [7] concerns the target Retinoic acid receptor RXR-alpha (Homo sapiens) (UniProt P19793). The experiment in a line: qHTS assay for small molecule agonists of retinoid X receptor alpha signaling (AID 588544).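 Further: 0% = DMSO basal wells and 100% = reference agonist.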
For experiment [8], the target named is Thyroid hormone receptor beta (Homo sapiens) (UniProt P10828). The experiment in a line: qHTS assay for small molecule agonists of thyroid hormone receptor beta signaling (AID 588545).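 Further: 0% = DMSO only and 100% = 10 nM T3.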 In outline:
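TR-UAS-bla GripTite HEK 293 cells (2500/well, medium with 2% charcoal/dextran FBS) were treated in agonist mode for 18 h at 37 C, titrated. Beta-lactamase was read by CCF4 ratio after 2 h; normalized to 10 nM T3 (100%) and DMSO, Hill-fitted for EC50 and efficacy.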

Experiment [9] can be described thus: qHTS assay for small molecule antagonists of retinoid X receptor alpha signaling (AID 588546; active means well fitted inhibition curve with a large enough effect in the signal ratio, with a control signal flat, not every such curve was filed as active; the % refers to the signal ratio;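 further: cells stimulated with 9-cis-retinoic acid as agonist; on the % scale 0 is the no-effect control and ±100 the full control effect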). Particulars: HEK293T RXRa-UAS-bla, beta-lactamase ratio, antagonist mode; measured here: W530 green channel, cytotoxicity proxy. The gist of the method:
(§1)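 Beta-lactamase reporter inhibition, read as CCF4 fluorescence ratio (ex 405, em 460/530 nm) after 2 h at RT. HEK293T UAS-bla cells, 2500/well, were stimulated with 9-cis-RA at 500 or 100 nM final alongside test compound for 18 h at 37 C.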

The target in experiment [10] is Retinoic acid receptor RXR-alpha (Homo sapiens) (UniProt P19793). Described as above. The following applies: HEK293T RXRa-UAS-bla, beta-lactamase ratio, antagonist mode. The gist of the method: as §1
Experiment [11] concerns the target Thyroid hormone receptor beta (Homo sapiens) (UniProt P10828). Description: qHTS assay for small molecule antagonists of thyroid hormone receptor beta signaling (AID 588547; active means well fitted inhibition curve with a large enough effect in the signal ratio, with a control signal flat, not every such curve was filed as active; the % refers to the signal ratio;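 further: cells stimulated with 0.4 nM T3 agonist during compound exposure; on the % scale 0 is the no-effect control and ±100 the full control effect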). The following applies: TR-UAS-bla HEK293, beta-lactamase ratio, antagonist mode, 18 h. In outline:
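Inhibition of T3-driven (0.4nM final) beta-lactamase reporter activity was measured over 0.59 nM to 92 uM compound after 18 h at 37 C. The cells were GripTite HEK293 TR-UAS-bla in charcoal/dextran-stripped serum, with CCF4 ratio read-out and IC50 from Hill fits.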

A short description of experiment [12]: qHTS assay for small molecule agonists of the antioxidant response element (ARE) signaling pathway (AID 651741; active means well fitted activation curve with a large enough effect in the signal ratio; the % refers to the signal ratio; further: potency means the concentration at half of the fitted maximal effect; on activation: % of control where 0% means no effect). The gist of the method: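 Quantitative HTS in HepG2 cells stably expressing an ARE-beta-lactamase reporter; 16 h compound exposure at 37 C, followed by 2 h room-temperature incubation with LiveBLAzer B/G FRET substrate and fluorescence measurement.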

Experiment [13] is described as follows: qHTS assay for small molecule activators of the nuclear factor-kappa B (NF-kB) signaling pathway (AID 651749; active means well fitted activation curve with a large enough effect in the signal ratio; the % refers to the signal ratio; further: % of control where 0% means no effect). Particulars: NF-kB-bla ME-180 cells, beta-lactamase FRET ratio, 16 h; activation: stronger effect = higher value. The gist of the method:
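Readout: beta-lactamase reporter driven by an NF-kB response element, detected fluorescently as loss of FRET. Cells were the ME-180 line, treated 16 hr at 37C with pin-transferred compound.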

Experiment [14] deals with Nuclear receptor subfamily 1 group I member 2 (Rattus norvegicus) (UniProt Q9R1A7). Description: qHTS assay for small molecule activators of the rat pregnane X receptor (rPXR) signaling pathway (AID 651751; call rule not given here; further: 0% is about no effect). The following applies: rPXR reporter cells, luciferase (One-Glo), 24 h.
Experiment [15] can be described thus: NFAT Signaling Pathway (AID 444; active means well fitted curve in either direction with a large enough effect, not every such curve was filed as active;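 further: carbachol stimulus at about its EC50 of 1 µM final; on the % scale 0 is the no-effect control and ±100 the full control effect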). The following applies: Jurkat NFAT-bla M1, carbachol, beta-lactamase ratio, 5 h; at 17.2 µM (top of the series) unless noted. In outline: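 Read-out: CCF4 FRET ratio (460 nm/530 nm) after 1 h RT dye loading, used for %activity and AC50 from titration series. Cells: Jurkat NFAT-β-lactamase/M1 line, treated with compound plus 1 uM carbachol for 5 h, 37 °C.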

Experiment [16] can be described thus: Stat Signaling Pathway (AID 446; active means well fitted curve in either direction with a large enough effect, not every such curve was filed as active;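 further: ME-180 cervical cancer cells given 40 pM IL-6 alongside compound; SIE-controlled beta-lactamase reporter measured as 460/530 nm FRET emission ratio; on the % scale 0 is the no-effect control and ±100 the full control effect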). In outline:
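ME-180 SIE-bla cells; overnight plating; cpd + IL-6 40 pM, 5 h, 37 C; LiveBLAzer 2.5 h RT; 460/530 nm emission ratio. Normalized to 300 pM IL-6 and 125 nM JAK inhibitor controls.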

The target of experiment [17] is Vitamin D3 receptor (Homo sapiens) (UniProt P11473). Description: qHTS assay for small molecule antagonists of vitamin D receptor signaling (AID 588541). Further: potency means the concentration at half of the fitted maximal effect. In outline:
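Antagonist-mode beta-lactamase reporter assay: HEK293T VDR-UAS-bla cells were exposed to titrated compound alongside 1-alpha,25-dihydroxyvitamin D3 at 3 nM final for 16 h. Values were normalized to the 50 nM agonist control and DMSO basal, with IC50 and efficacy from Hill equation fits.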

Experiment [18] is described as follows: qHTS assay for small molecule activators of the human pregnane X receptor (PXR) signaling pathway (AID 720659; call rule not given here; further: 0% is about no effect).
Experiment [19] deals with Glucocorticoid receptor (Homo sapiens) (UniProt P04150). Description: GR-EFC Redistribution (AID 451). Further: potency means the concentration at half of the fitted maximal effect. The following applies: CHO-K1 GR-EFC translocation, beta-gal luminescence, 2 h. In outline: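 Translocation of GR-ED fusion to nuclear EA restores b-gal, read by luminescence after 1 h room-temperature detection. Engineered CHO-K1 biosensor cells, 1,000/well, exposed 2 h at 37 C to titrations up to 46 uM final.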

Experiment [20] deals with 3',5'-cyclic-AMP phosphodiesterase 4B (Homo sapiens) (UniProt Q07343). Description: qHTS Assay for Inhibitors of PDE-IV (AID 607; active means well fitted activation curve with a large enough effect in the main read-out, with a control signal flat, not every such curve was filed as active; further: % of control where 0% means no effect). The gist of the method:
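ACTOne HEK293 cells carry a modified cAMP-gated CNG channel and express endogenous PDE4; plated 1000 cells/well, compounds up to 22.9 uM final. Membrane-potential dye fluorescence (ex 535/em 590) was read; parental cells received 10 uM forskolin + 100 uM RO 20-1724.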

Each structure is given as a SMILES string. “And” between values parts separate entries of the source, which are not always exact repeats. Identical values can stand only once. Records with an inconclusive call do not appear. Some compounds were tested as several samples or in several runs, with calls that do not always agree. The source made the active and inactive calls. Unless noted, the call rests on the fitted dose curve. Where a SMILES comes first, the peptide text is derived from it.

Sequence of Glucocorticoid receptor (Homo sapiens) (P04150 whole entry, looked up, the tested form may be a part): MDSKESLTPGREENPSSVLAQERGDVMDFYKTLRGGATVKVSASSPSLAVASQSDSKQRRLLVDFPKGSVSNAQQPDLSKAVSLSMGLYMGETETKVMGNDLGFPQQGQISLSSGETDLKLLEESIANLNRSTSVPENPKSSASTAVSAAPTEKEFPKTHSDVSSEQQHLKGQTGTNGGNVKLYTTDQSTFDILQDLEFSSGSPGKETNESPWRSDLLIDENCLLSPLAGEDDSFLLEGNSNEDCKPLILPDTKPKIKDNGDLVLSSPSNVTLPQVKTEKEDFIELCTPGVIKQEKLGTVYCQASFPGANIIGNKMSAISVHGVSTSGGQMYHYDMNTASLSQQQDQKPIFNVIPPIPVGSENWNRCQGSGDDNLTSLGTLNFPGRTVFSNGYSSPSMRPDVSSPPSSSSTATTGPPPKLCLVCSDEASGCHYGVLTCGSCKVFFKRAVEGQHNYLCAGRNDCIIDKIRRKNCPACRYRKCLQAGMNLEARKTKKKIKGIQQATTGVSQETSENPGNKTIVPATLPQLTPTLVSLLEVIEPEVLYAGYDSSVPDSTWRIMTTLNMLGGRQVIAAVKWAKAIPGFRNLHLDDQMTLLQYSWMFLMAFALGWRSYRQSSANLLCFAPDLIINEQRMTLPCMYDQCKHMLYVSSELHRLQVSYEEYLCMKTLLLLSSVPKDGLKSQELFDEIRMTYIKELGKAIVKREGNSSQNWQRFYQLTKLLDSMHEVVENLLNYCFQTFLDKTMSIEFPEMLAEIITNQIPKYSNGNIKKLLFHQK
Sequence of Bile acid receptor (Homo sapiens) (Q96RI1 whole entry, looked up): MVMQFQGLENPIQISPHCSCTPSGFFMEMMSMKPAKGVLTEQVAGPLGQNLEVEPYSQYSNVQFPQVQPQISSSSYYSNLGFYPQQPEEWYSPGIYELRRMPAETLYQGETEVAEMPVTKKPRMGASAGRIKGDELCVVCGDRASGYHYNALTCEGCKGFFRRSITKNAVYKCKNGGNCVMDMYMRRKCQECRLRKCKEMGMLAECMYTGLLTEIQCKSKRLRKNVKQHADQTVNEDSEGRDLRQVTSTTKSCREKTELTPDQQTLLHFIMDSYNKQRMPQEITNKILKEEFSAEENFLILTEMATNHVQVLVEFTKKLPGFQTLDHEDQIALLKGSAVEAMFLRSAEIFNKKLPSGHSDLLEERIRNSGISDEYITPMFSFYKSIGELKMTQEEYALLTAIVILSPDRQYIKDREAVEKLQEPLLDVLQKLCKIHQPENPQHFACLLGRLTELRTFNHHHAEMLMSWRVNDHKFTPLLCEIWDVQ
Sequence of Thyroid hormone receptor beta (Homo sapiens) (P10828 whole entry, looked up): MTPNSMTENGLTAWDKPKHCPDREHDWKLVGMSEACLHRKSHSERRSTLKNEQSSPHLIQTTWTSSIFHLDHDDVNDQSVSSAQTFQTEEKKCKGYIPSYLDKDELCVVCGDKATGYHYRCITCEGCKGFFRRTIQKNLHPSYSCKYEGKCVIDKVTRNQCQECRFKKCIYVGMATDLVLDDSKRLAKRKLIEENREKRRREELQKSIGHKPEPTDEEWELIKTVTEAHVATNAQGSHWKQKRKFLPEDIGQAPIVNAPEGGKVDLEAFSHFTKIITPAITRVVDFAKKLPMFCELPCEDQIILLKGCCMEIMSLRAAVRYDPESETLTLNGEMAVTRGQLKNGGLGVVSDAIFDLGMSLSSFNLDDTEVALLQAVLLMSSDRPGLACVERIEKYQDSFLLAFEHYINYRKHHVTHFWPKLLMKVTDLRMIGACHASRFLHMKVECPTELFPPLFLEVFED
Sequence of 3',5'-cyclic-AMP phosphodiesterase 4B (Homo sapiens) (Q07343 whole entry, looked up): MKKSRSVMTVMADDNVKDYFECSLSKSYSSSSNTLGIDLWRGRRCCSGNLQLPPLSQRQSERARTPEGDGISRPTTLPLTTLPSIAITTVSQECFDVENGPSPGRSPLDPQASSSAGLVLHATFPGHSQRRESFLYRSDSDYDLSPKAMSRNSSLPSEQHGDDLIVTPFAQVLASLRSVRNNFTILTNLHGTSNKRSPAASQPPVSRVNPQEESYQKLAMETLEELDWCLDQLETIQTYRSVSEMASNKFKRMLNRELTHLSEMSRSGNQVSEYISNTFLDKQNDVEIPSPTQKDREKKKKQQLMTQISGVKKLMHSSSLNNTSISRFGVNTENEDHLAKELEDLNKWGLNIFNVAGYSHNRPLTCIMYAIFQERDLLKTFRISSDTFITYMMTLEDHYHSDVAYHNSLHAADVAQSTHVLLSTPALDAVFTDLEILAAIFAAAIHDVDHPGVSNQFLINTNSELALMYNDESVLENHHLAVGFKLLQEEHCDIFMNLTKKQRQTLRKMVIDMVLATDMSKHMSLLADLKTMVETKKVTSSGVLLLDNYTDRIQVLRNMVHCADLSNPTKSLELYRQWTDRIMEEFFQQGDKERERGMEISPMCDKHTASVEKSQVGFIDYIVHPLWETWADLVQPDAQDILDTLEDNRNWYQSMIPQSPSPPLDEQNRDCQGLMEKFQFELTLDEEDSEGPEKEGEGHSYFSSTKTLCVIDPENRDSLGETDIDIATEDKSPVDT
Sequence of Estrogen receptor (Homo sapiens) (P03372 whole entry, looked up): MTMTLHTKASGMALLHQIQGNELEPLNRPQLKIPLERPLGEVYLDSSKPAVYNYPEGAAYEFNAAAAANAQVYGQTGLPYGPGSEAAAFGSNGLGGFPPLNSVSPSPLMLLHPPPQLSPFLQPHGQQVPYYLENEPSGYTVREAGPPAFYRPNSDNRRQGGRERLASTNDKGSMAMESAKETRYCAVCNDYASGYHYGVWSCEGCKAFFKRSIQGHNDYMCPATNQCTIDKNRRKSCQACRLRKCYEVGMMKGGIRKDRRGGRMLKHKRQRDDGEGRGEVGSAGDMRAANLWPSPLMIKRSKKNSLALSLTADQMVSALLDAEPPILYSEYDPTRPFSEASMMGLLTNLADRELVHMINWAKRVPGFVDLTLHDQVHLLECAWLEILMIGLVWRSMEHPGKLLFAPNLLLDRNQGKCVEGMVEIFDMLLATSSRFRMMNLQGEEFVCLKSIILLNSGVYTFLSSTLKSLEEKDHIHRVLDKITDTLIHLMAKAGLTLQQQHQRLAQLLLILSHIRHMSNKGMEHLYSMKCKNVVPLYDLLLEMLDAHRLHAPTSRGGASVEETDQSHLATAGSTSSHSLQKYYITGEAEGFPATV
Sequence of Vitamin D3 receptor (Homo sapiens) (P11473 whole entry, looked up): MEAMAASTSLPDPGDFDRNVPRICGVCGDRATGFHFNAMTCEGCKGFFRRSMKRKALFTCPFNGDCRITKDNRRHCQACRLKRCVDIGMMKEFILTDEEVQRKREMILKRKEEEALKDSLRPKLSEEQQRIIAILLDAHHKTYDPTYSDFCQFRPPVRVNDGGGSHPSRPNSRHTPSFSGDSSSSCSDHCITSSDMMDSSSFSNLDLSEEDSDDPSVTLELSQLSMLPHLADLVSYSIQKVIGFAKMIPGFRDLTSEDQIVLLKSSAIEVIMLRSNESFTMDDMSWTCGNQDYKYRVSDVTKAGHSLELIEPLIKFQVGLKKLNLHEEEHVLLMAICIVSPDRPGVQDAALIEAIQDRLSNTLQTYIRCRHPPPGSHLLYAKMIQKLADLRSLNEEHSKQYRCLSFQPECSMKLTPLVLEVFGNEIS
Sequence of Retinoic acid receptor RXR-alpha (Homo sapiens) (P19793 whole entry, looked up): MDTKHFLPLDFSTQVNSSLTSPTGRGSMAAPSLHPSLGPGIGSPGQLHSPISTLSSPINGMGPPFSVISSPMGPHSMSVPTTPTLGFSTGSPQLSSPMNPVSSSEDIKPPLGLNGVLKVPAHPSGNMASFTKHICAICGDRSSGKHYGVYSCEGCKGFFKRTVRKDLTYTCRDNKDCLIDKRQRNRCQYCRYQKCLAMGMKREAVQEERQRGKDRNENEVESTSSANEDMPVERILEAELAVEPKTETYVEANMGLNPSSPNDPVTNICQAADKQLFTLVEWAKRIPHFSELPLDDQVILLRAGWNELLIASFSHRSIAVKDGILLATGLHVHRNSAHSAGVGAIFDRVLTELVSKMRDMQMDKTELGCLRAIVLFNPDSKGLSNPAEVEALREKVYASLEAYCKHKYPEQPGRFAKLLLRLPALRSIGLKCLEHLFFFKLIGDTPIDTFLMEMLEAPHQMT
Sequence of Nuclear receptor subfamily 1 group I member 2 (Rattus norvegicus) (Q9R1A7 whole entry, looked up): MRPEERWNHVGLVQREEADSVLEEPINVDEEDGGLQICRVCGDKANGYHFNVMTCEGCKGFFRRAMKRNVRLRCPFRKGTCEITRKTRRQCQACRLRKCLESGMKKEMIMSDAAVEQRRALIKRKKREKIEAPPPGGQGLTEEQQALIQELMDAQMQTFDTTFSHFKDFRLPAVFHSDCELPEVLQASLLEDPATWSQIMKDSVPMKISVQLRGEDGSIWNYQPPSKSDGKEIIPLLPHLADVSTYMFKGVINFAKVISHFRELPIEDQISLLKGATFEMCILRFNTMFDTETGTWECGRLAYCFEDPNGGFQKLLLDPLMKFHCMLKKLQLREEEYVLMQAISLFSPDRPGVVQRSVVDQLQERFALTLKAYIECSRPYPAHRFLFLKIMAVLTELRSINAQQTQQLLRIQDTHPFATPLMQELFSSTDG

Regarding `O=C(O)C1C(C(=O)O)C2(Cl)C(Cl)=C(Cl)C1(Cl)C2(Cl)Cl` (stereo unspecified), the caspase-3 activation in [1] was -0.527% (inactive). Also, the Potency entry in [2], in experiment [3], in [6], in [7], in experiment [8] and in experiment [12] was “inactive” each time. Further, the activation in experiment [4] was 0.987% (inactive); in [5] it was -1.68% (inactive); in experiment [13], 0.511% (inactive). The max response in [9] is -3.5%; in [10], -12.3% (inactive); in [14], 0.252% (inactive). Moreover, in experiment [11], the activity change % (negative = inhibition) was -20.8% (inactive).

As for `COCC(C)OC(=O)c1c(N)n(Cc2ccco2)c2nc3ccccc3nc12` (stereo unspecified), the activity change, negative = inhibition in experiment [15] is 10.7% (inactive). Moreover, in experiment [16], the call was inactive.

On to `O=C1C2(Cl)C3(Cl)C4(Cl)C(Cl)(Cl)C5(Cl)C3(Cl)C1(Cl)C5(Cl)C24Cl` (stereo unspecified), for which the activation in [4] is 1.21% (inactive) and 8.36% (inactive); in experiment [13], 4.98% (inactive). The Potency in experiment [6] was 39.8 µM (active); in experiment [17], 39.8 µM (active) and inactive; in [12], 66.8 µM (active).

In the case of `CC(C)[C@@]1(NC(=O)[C@@H]2C=C3c4cccc5[nH]cc(c45)C[C@H]3N(C)C2)O[C@@]2(O)[C@@H]3CCCN3C(=O)[C@H](Cc3ccccc3)N2C1=O`, the activity change, negative = inhibition in experiment [15] was -19% (inactive). Moreover, the compound was classed as inactive in experiment [16].

With `OC(Cc1ccccc1)(c1ccccc1)C1CN2CCC1CC2` (stereo unspecified), in experiment [15], the activity change, negative = inhibition was -83.4% (active). Also, in experiment [16], the call was inactive.

Regarding `C[C@@H]1CC[C@@]2(OC1)O[C@H]1[C@@H](O)[C@H]3[C@@H]4CC[C@H]5C[C@@H](O[C@@H]6O[C@H](CO)[C@H](O[C@@H]7O[C@H](CO)[C@@H](O)[C@H](O[C@@H]8OC[C@@H](O)[C@H](O)[C@H]8O)[C@H]7O[C@@H]7O[C@H](CO)[C@@H](O)[C@H](O[C@@H]8O[C@H](CO)[C@@H](O)[C@H](O)[C@H]8O)[C@H]7O)[C@H](O)[C@H]6O)[C@H](O)C[C@]5(C)[C@H]4CC[C@]3(C)[C@H]1[C@@H]2C`, in [2], the Potency is 15.8 µM (active). Moreover, the outcome in experiment [18] was inactive.

Regarding `COP(=O)(OC)O/C(=C\Cl)c1cc(Cl)c(Cl)cc1Cl`, the Potency entry in [3] and in experiment [8] was “inactive” throughout. In addition, the activation in experiment [4] was -2.88% (inactive); in experiment [13], -1.17% (inactive). In addition, in experiment [11], the activity change % (negative = inhibition) is 2.4% (inactive). Further, the Potency in [12] was 37.6 µM (active). In experiment [14], the max response was 1.57% (inactive).

Consider `CC(C)C[C@H](NC(=O)[C@@H]1CCCN1C(=O)[C@@H](N)Cc1ccc(O)cc1)C(=O)NCC(N)=O` (H-YPLG-NH2), for which the activity change, negative = inhibition in experiment [15] is 14.8% (inactive). Besides, the result in experiment [16] was inactive.

Turning to `Oc1cc2c(cc1O)[C@H]1c3ccccc3CN[C@H]1CC2`, the Potency in [19] is > 46 µM (inactive). Moreover, in experiment [20], the call was inactive.

`COc1cc2c(cc1O)CCN[C@H]2C`: the Potency in experiment [19] was > 46 µM (inactive).

On to `O=c1ccc2cc(O[C@@H]3O[C@@H](CO)[C@@H](O)[C@@H](O)[C@H]3O)c(O)cc2o1`, for which the Potency in experiment [19] is > 46 µM (inactive). In addition, the compound was classed as inactive in experiment [20].

Regarding `OC[C@H]1CCCN2CCCC[C@@H]12`, in [20], the compound was called inactive.

Take `C[C@H]1CC[C@@H]2[C@@H](C)C(=O)O[C@H]3O[C@@]4(C)CC[C@@H]1[C@]32OO4`: the call in experiment [20] was inactive.

On to `C=C(C)[C@H]1[C@H]2OC(=O)[C@@H]1[C@]1(O)C[C@H]3O[C@]34C(=O)O[C@H]2[C@]14C`, for which, in experiment [19], the Potency was > 46 µM (inactive). In addition, the result in experiment [20] was inactive.

`CC1=CC(=O)C2=C(C)C[C@H](O)[C@@H]3[C@@H](OC(=O)[C@H]3C)[C@H]12`: in experiment [19], the Potency was > 46 µM (inactive).

`COc1cc2c(cc1OC)-c1c(OC)c(OC)c(CO)c3c1[C@H](C2)N(C)CC3`: the compound was classed as inactive in experiment [20].

In the case of `C[C@@]12CCC[C@](C)(C(=O)O)[C@@H]1CCc1ccc(O)cc12`, the Potency in [19] was > 46 µM (inactive).

As to `CC(C)(O)[C@H]1[C@H]2OC(=O)[C@@H]1[C@]1(O)C[C@H]3O[C@]34C(=O)O[C@H]2[C@]14C`, the Potency in [19] was > 46 µM (inactive). Also, the call in experiment [20] was inactive.

Consider `COC[C@H]1OC(=O)c2coc3c2[C@@]1(C)C1=C(C3=O)[C@H]2CCC(=O)[C@@]2(C)C[C@H]1OC(C)=O`, for which the Potency in [19] was > 46 µM (inactive). Moreover, the outcome in [20] was inactive.

In the case of `COC1=C[C@H]2[C@@H]3Cc4ccc(OC)c(O)c4[C@@]2(CCN3C)CC1=O`, the Potency in experiment [19] was > 46 µM (inactive). In experiment [20], the result was inactive.

As to `Cc1c(N=Cc2c(O)n(CCc3ccc(F)cc3)c(=O)[nH]c2=O)c(=O)n(-c2ccccc2)n1C`, the outcome in experiment [16] was inactive.

Consider `COc1cc2c(cc1OC)-c1c(O)c(OC)cc3c1[C@@H](C2)N(C)CC3`, for which, in experiment [20], the result was inactive.

Source of the values: PubChem BioAssay (NCATS).
